40 molecules from PubChem BioAssay (Tox21) can be followed below.

Activity calls are given as the source filed them. Calls come from the whole dose curve; as a rule, active = well fitted curve in the direction sought with a large enough effect in the repeat runs; inconclusive = weak or mixed curves; inactive = flat fitted curve, though single readings scatter.

The experiment can be described thus: qHTS assay to test for compound auto fluorescence at 460 nm (blue) in HepG2 cells (AID 720687). The note with it: autofluorescence 405/460 nm, 1 h; series mostly up to 91.3 µM. From the text: U.S. Tox21 Program National Center for Advancing Translational Sciences [NCATS] NIH Chemical Genomics Center [NCGC] U.S. Environmental Protection Agency [EPA] National Institutes of Environmental Health Sciences [NIEHS] National Toxicology Program [NTP] U.S. Food and Drug Administration [FDA] Tox21 Assay Overview: Compound auto fluorescence often interferes with screening of the compound library against various biological targets and signaling pathways. Some of these compounds may have fluorophoric properties. Such properties may interfere with the assay outputs resulting in false positives and/or negatives. To decrease such complications and ensure the compound activities are relevant in terms of biological response, the Tox21 10K compound library was screened for auto fluorescence. From the fluorophores used as reporter signals in our screening assays, the auto fluorescence equivalencies of compounds against three fluorophores have been evaluated: Triamterene, Fluorescein and Rose Bengal sodium for blue, green and red fluorescence, respectively. The fluorescence intensities were measured using Excitation/Emission wavelengths at 405/460nm, 485/535nm and 540/590nm for blue, green and red labels, respectively. This assay includes the blue fluorescence data.
Tox21 Assay Protocol Summary: 2,000 HepG2 cells in 5 uL of culture medium (MEM containing 10% FBS) per well were dispensed into black wall/clear bottom 1536-well plates using a Multidrop Combi Dispenser (ThermoFisher Scientific, Waltham, MA). The assay plates were incubated overnight at 37 C to allow cell attachment to the well bottom, followed by the transfer of 23 nL compound or DMSO vehicle by a pintool work station (Kalypsys , San Diego, CA). After the assay plates were incubated for 1 hr at 37 C and 5% CO2, fluorescence intensities in the assay plates were measured by an Envision (PerkinElmer, Shelton, CT) plate reader using three labels for measuring blue, green and red fluorescence at […] 460, 535 and 590 nm respectively.
Take `COC(=O)c1ccccc1`: the call was inactive.

As to `CC(=O)CC/C=C(\C)CCC=C(C)C`, the molecule was classed as inactive.

For the molecule `C[Si](C)(C)O[Si](C)(C)C`, the molecule was called inactive.

In the case of `Cc1ccc2c(n1)Oc1ccc(C(C)C(=O)OCC(=O)N(C)C)cc1C2` (stereo not given), the outcome was inactive.

In the case of `c1ccc2c(c1)c1cccc3ccc4cccc2c4c31`, the molecule was classed as inactive.

`Cc1c(OCC(F)(F)F)ccnc1CS(=O)c1nc2ccccc2[nH]1` (stereo not given): the outcome was inactive.

For the molecule `COc1ccc(OC)c(C(O)CNC(=O)CN)c1` (stereo not given), the molecule was classed as inactive.

As for `O=[N+]([O-])c1ccc2c(c1)Cc1ccccc1-2`, the call was inactive.

Take `Nc1ncn([C@@H]2O[C@H](CO)[C@@H](O)[C@H]2O)c(=O)n1`: the molecule was classed as inactive.

On to `OC(CCl)CCl`, for which the molecule was classed as inactive.

Consider `O=C1c2cccc(O)c2C(=O)c2c(O)cccc21`, for which the call was inactive.

For the molecule `COC(=O)C1=C(C)NC(C)=C(C(=O)OCCN(C)Cc2ccccc2)C1c1cccc([N+](=O)[O-])c1` (stereo not given), the molecule was classed as inactive.

Regarding `CCCCOCCOCCOCCO`, the molecule was classed as inactive.

For `CN(C)CCN(Cc1cccs1)c1ccccn1`, the outcome was inactive.

For the molecule `CC1=CCC(C(C)(C)O)CC1` (stereo not given), the molecule was classed as inactive.

`CC(C(=O)O)c1cccc(C(=O)c2ccccc2)c1` (stereo not given): the molecule was called inactive.

Take `CC(=O)C1(C)CC2=C(CCCC2(C)C)CC1C` (stereo not given): the molecule was called inactive.

As to `COC(=O)Nc1nc2ccc(S(=O)c3ccccc3)cc2[nH]1` (stereo not given), the molecule was called inactive.

As to `Cc1[nH]c(=O)c(C#N)cc1-c1ccncc1`, the molecule was called inactive.

As for `O=P(O)(O)O`, the call was inactive.

For `O=C(c1ccccc1)c1ccc(O)cc1O`, the molecule was called inactive.

For `NC=O`, the outcome was inactive.

Consider `Clc1nc(Cl)c(Cl)c(Cl)c1Cl`, for which the call was inactive.

With `Oc1ccc(O)cc1`, the result was inactive.

`Brc1cc(Oc2cc(Br)c(Br)c(Br)c2Br)c(Br)c(Br)c1Br`: the outcome was inactive.

In the case of `COc1cc([C@@H]2c3cc4c(cc3[C@H](O)[C@H]3COC(=O)[C@H]23)OCO4)cc(OC)c1OC`, the molecule was called inactive.

Turning to `CN1C(C(=O)Nc2ccccn2)=C(O)c2ccccc2S1(=O)=O`, the molecule was classed as inactive.

As for `CCCCOCCOCCO`, the call was inactive.

Turning to `CN(C)C(=N)N=C(N)N`, the molecule was called inactive.

For the molecule `O=C(Nc1ccc(Cl)cc1)Nc1ccc(Cl)c(Cl)c1`, the molecule was classed as inactive.

With `C=C(C)C1CC=C(C)CC1` (stereo not given), the molecule was classed as inactive.

`CC(C)CC(C)(O)C#CC(C)(O)CC(C)C` (stereo not given): the call was inactive.

As to `O=C(c1ccccc1)c1ccccc1O`, the molecule was classed as inactive.

With `COC(=O)CCC(=O)OC`, the molecule was called inactive.

Consider `CC1=CC2C3CC(C=C3C)C2C1` (stereo not given), for which the call was inactive.

In the case of `C#C[C@]1(O)CC[C@H]2[C@@H]3CCC4=Cc5oncc5C[C@]4(C)[C@H]3CC[C@@]21C`, the molecule was called inactive.

`C=CC(C)(CCC=C(C)C)OC(C)=O` (stereo not given): the result was inactive.

For `Nc1ccc(Nc2ccccc2)cc1`, the molecule was classed as inactive.

With `CC(=O)O[C@]1(C(C)=O)CC[C@H]2[C@@H]3C=C(Cl)C4=CC(=O)[C@@H]5C[C@@H]5[C@]4(C)[C@H]3CC[C@@]21C`, the outcome was inactive.

As for `CC(C)OB(OC(C)C)OC(C)C`, the call was inactive.
